# The source made the active and inactive calls. How the source made its calls: active means hit-call score of the fitted dose curve at least 0.9, where 1 is the maximum; inactive means score below 0.9.
# What was measured:
# [1] = read-out: TIMP metallopeptidase inhibitor 2 (TIMP2), TIMP2 (gene 7077); test: BSK_KF3CT_TIMP2: BioMAP Diversity Plus: KF3CT Assay for TIMP metallopeptidase inhibitor 2 (TIMP2) Biomarker Activity (AID 2283071); settings: primary human keratinocytes with fibroblasts; actives raise or lower the signal
# Method in brief: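 Co-culture of human primary keratinocytes and foreskin fibroblasts, measured 24 h after chemical dosing. TIMP-2 quantified by ELISA and fitted in both directions relative to DMSO. Cytotoxicity checked in parallel cultures by SRB total-protein staining.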
# [2] = read-out: Transforming growth factor beta 1 (TGFb1), TGFB1 (gene 7040); test: BSK_KF3CT_TGFb1: BioMAP Diversity Plus: KF3CT Assay for Transforming growth factor beta 1 (TGFb1) Biomarker Activity (AID 2283072); settings: primary human keratinocytes with fibroblasts; actives raise or lower the signal
# Method in brief: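 Human keratinocyte/foreskin fibroblast co-culture; TGF-b1 measured by ELISA 24 h after dosing, fitted bidirectionally versus DMSO. Cytotoxicity checked in parallel cultures by total protein (SRB staining, 560 nm).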
# [3] = read-out: C-C motif chemokine 2 (Homo sapiens) (UniProt P13500); test: BSK_KF3CT_MCP1: BioMAP Diversity Plus: KF3CT Assay for Monocyte Chemoattractant Protein 1 (MCP1/CCL2) Biomarker Activity (AID 2283073); settings: primary human keratinocytes with fibroblasts; actives raise or lower the signal
# Method in brief: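 ELISA readout of MCP-1 after 24 h chemical dosing of a human skin primary co-culture of keratinocytes and foreskin fibroblasts. Activity was fitted in both directions against DMSO.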
# [4] = read-out: Matrix Metallopeptidase 9 (MMP9), MMP9 (gene 4318); test: BSK_KF3CT_MMP9: BioMAP Diversity Plus: KF3CT Assay for Matrix Metallopeptidase 9 (MMP9) Biomarker Activity (AID 2283074); settings: primary human keratinocytes with fibroblasts; actives raise or lower the signal;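 on AC50: MMP9 protein level quantified by ELISA in the co-culture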
# Method in brief: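 Human keratinocyte and foreskin fibroblast co-culture exposed to chemicals for 24 h; MMP9 biomarker measured by ELISA, bidirectional fitting relative to DMSO; cytotoxicity tracked by SRB total protein staining in parallel cultures.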
# [5] = read-out: urokinase plasminogen activator (uPA), PLAU (gene 5328); test: BSK_KF3CT_uPA: BioMAP Diversity Plus: KF3CT Assay for urokinase plasminogen activator (uPA) Biomarker Activity (AID 2283075); settings: primary human keratinocytes with fibroblasts; actives raise or lower the signal
# Method in brief: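 Primary human keratinocyte/foreskin fibroblast co-culture exposed to chemical; uPA measured by ELISA at 24 h. Bidirectional fit versus DMSO, with parallel SRB total-protein staining for cytotoxicity.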
# CD40, CD40 (gene 958) [6] = test: BSK_LPS_CD40: BioMAP Diversity Plus: LPS Assay for CD40 Biomarker Activity (AID 2283076); settings: primary human HUVEC with PBMC; actives raise or lower the signal
# Method in brief: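 Cells were dosed, incubated 24 h, then assayed for CD40 by ELISA. Gain or loss of signal was analysed relative to DMSO controls. The culture paired human umbilical vein endothelium with peripheral blood mononuclear cells.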
# [7] = read-out: E-selectin (Homo sapiens) (UniProt P16581); test: BSK_LPS_Eselectin: BioMAP Diversity Plus: LPS Assay for Eselectin Biomarker Activity (AID 2283077); settings: primary human HUVEC with PBMC; actives raise or lower the signal
# Method in brief: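 Primary human vascular co-culture (endothelium plus PBMC) was dosed with chemical, then E-selectin quantified by ELISA at 24 h. Endpoint values derive from bidirectional curve fitting relative to DMSO.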
# [8] = read-out: Interleukin-8 (IL8), CXCL8 (gene 3576); test: BSK_LPS_IL8: BioMAP Diversity Plus: LPS Assay for Interleukin-8 (IL8) Biomarker Activity (AID 2283078); settings: primary human HUVEC with PBMC; actives raise or lower the signal
# Method in brief: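 Readout is IL-8 by ELISA, taken 24 h after compounds were added to LPS-stimulated endothelial/PBMC co-cultures. Both increases and decreases relative to DMSO control were scored through bidirectional fitting.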
# [9] = BSK_LPS_SRB: Viability Assessment in the BioMAP Diversity Plus: LPS Assay (AID 2283079); settings: primary human HUVEC with PBMC;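 further: total protein by sulforhodamine B absorbance as a cytotoxicity measure; measured one day after compound addition; fitted in both directions against DMSO so loss or gain of signal counts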
# Method in brief: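 Readout is SRB absorbance at 560 nm (0.1% stain, TCA-fixed parallel cultures) as a total-protein cytotoxicity measure. Cells: primary human umbilical vein endothelium plus peripheral blood mononuclear cells, 24 h after chemical exposure; DMSO served as baseline.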
# [10] = read-out: Interleukin-1 alpha (IL1a), IL1A (gene 3552); test: BSK_LPS_IL1a: BioMAP Diversity Plus: LPS Assay for Interleukin-1 alpha (IL1a) Biomarker Activity (AID 2283080); settings: primary human HUVEC with PBMC; actives raise or lower the signal
# Method in brief: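 ELISA read-out of IL-1 alpha from a human primary vascular co-culture (endothelium plus PBMC) under LPS, sampled 24 hours post-dosing. Activity was fitted in both directions relative to DMSO controls.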
# [11] = BSK_LPS_PGE2: BioMAP Diversity Plus: LPS Assay for Prostaglandin E2 (PGE2) Biomarker Activity (AID 2283082); settings: primary human HUVEC with PBMC; actives raise or lower the signal;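 on AC50: secreted prostaglandin E2 measured by ELISA in LPS-stimulated co-culture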
# Method in brief: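 HUVEC plus human PBMC co-culture stimulated with LPS; secreted PGE2 quantified by ELISA 24 h after chemical dosing. Activity fitted bidirectionally against DMSO baseline; parallel SRB staining (0.1% SRB after 10% TCA fixation, 560 nm) flags overt cytotoxicity.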
# [12] = read-out: Tissue Factor, F3 (gene 2152); test: BSK_LPS_TissueFactor: BioMAP Diversity Plus: LPS Assay for Tissue Factor Biomarker Activity (AID 2283084); settings: primary human HUVEC with PBMC; actives raise or lower the signal
# Method in brief: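 ELISA signal for cell-surface Tissue Factor (CD142) was read 24 h after compound dosing of an LPS-stimulated human endothelial–PBMC primary co-culture. Gain or loss of signal was scored relative to DMSO.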
# [13] = read-out: Tumor necrosis factor (Homo sapiens) (UniProt P01375); test: BSK_LPS_TNFa: BioMAP Diversity Plus: LPS Assay for Tumour Necrosis Factor alpha (TNFa) Biomarker Activity (AID 2283085); settings: primary human HUVEC with PBMC; actives raise or lower the signal
# Method in brief: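 Human umbilical vein endothelial cells co-cultured with PBMC and stimulated with LPS. TNFa was measured by ELISA 24 h after chemical dosing, fitted bidirectionally relative to DMSO.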
# [14] = read-out: Vascular cell adhesion molecule 1 (VCAM1), VCAM1 (gene 7412); test: BSK_LPS_VCAM1: BioMAP Diversity Plus: LPS Assay for Vascular cell adhesion molecule 1 (VCAM1) Biomarker Activity (AID 2283086); settings: primary human HUVEC with PBMC; actives raise or lower the signal
# Method in brief: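 Human umbilical vein endothelial cells co-cultured with PBMC and stimulated with LPS; VCAM-1 measured by ELISA 24 h after dosing. Bidirectional curve fitting against DMSO baseline; cytotoxicity tracked in parallel by SRB total-protein staining.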
# CD40, CD40 (gene 958) [15] = test: BSK_SAg_CD40: BioMAP Diversity Plus: SAg Assay for CD40 Biomarker Activity (AID 2283088); settings: primary human HUVEC with PBMC; actives raise or lower the signal
# Method in brief: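 Compounds were dosed onto a human primary endothelial–PBMC co-culture, and after 24 h CD40 was quantified by ELISA using a fluorescence signal. Activity in either direction was fitted relative to DMSO.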
# CD69, CD69 (gene 969) = test: BSK_SAg_CD69: BioMAP Diversity Plus: SAg Assay for CD69 Biomarker Activity (AID 2283089); settings: primary human HUVEC with PBMC; actives raise or lower the signal;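 on AC50: cell surface CD69 protein quantified by ELISA with fluorescence detection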
# Method in brief: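 ELISA, fluorescence read-out: CD69 on human umbilical vein endothelial cell + PBMC co-culture, 24 h post-dosing. Gain or loss of signal fitted bidirectionally against DMSO baseline.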
# [16] = read-out: Monocyte Chemoattractant Protein-1 (MCP1), CCL2 (gene 6347); test: BSK_SAg_MCP1: BioMAP Diversity Plus: SAg Assay for Monocyte Chemoattractant Protein-1 (MCP1) Biomarker Activity (AID 2283090); settings: primary human HUVEC with PBMC; actives raise or lower the signal
# Method in brief: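 MCP-1 levels in the endothelial–PBMC SAg co-culture were quantified by ELISA at 24 h post-dosing; both increases and decreases versus DMSO scored. Cytotoxicity monitored by SRB total protein in parallel cultures.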
# [17] = read-out: Monocyte Chemoattractant Protein-1 (MCP1), CCL2 (gene 6347); test: BSK_LPS_MCP1: BioMAP Diversity Plus: LPS Assay for Monocyte Chemoattractant Protein-1 (MCP1) Biomarker Activity (AID 2283081); settings: primary human HUVEC with PBMC; actives raise or lower the signal
# Method in brief: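 Human endothelial–PBMC co-cultures were dosed with chemical, then LPS-driven MCP-1 levels were quantified by ELISA at 24 h. Activity in either direction was fitted versus DMSO negative control.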
# CD38, CD38 (gene 952) = test: BSK_SAg_CD38: BioMAP Diversity Plus: SAg Assay for CD38 Biomarker Activity (AID 2283087); settings: primary human HUVEC with PBMC; actives raise or lower the signal
# Method in brief: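 Human HUVEC plus PBMC co-culture stimulated with superantigen; CD38 measured by ELISA 24 h after chemical dosing. Fluorescence read-out, bidirectional fit against DMSO; cytotoxicity tracked in parallel by SRB and Alamar Blue.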
# [18] = read-out: Macrophage colony-stimulating factor (MCSF), CSF1 (gene 1435); test: BSK_LPS_MCSF: BioMAP Diversity Plus: LPS Assay for Macrophage colony-stimulating factor (MCSF) Biomarker Activity (AID 2283083); settings: primary human HUVEC with PBMC; actives raise or lower the signal
# Method in brief: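 ELISA readout of M-CSF after 24 h compound exposure in a human endothelial/PBMC co-culture. Activity, in either direction, is fitted relative to DMSO vehicle.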
# Chain of Tumor necrosis factor (Homo sapiens) (P01375 whole entry, looked up): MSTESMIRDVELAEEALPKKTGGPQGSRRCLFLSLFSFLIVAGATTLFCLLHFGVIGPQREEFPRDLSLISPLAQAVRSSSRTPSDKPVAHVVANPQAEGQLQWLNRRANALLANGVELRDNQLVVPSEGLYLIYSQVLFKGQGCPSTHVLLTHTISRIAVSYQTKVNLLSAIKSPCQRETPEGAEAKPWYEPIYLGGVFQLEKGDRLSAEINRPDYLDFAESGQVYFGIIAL
# Chain of E-selectin (Homo sapiens) (P16581 whole entry, looked up): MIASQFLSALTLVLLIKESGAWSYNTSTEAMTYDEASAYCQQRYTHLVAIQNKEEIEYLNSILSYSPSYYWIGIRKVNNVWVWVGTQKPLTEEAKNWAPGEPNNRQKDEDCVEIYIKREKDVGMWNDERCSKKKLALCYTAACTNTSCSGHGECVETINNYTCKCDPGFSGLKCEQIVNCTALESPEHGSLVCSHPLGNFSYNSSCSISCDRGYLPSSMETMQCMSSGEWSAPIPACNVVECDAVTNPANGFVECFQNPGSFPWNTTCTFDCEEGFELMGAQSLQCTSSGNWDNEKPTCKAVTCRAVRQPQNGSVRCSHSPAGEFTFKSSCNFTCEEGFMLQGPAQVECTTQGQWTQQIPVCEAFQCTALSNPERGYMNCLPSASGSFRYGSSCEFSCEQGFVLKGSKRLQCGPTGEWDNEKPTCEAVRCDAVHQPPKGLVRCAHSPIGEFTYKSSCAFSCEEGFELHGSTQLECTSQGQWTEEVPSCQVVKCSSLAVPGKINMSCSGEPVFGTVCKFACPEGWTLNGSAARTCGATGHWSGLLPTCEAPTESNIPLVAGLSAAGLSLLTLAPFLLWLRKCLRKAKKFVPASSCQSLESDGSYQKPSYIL
smiles,measurement,setting,value
CCN(Cc1cccnc1)C(=O)c1cccc(Cl)c1[C@]1(C)C(=O)N(Cc2ccc(OC)cc2OC)c2ccc(Cl)cc21,outcome,[1],inactive
same,outcome,[2],inactive
same,outcome,[3],inactive
same,AC50,[4],4.21 µM (active)
same,outcome,[5],inactive
same,AC50,"CD40, CD40 (gene 958) [6]",5.26 µM (active)
same,AC50,[7],10.8 µM (active)
same,AC50,[8],5.54 µM (active)
same,AC50,[9],6.69 µM (active)
same,AC50,[10],4.18 µM (active)
same,outcome,[11],inactive
same,AC50,[12],12.5 µM (active)
same,outcome,[13],inactive
same,AC50,[14],5.26 µM (active)
same,AC50,"CD40, CD40 (gene 958) [15]",5.55 µM (active)
same,AC50,"CD69, CD69 (gene 969)",7.2 µM (active)
same,AC50,[16],5.36 µM (active)
CC[C@H](NC(=O)c1cc(F)ccc1NS(=O)(=O)c1cccc2cccnc12)c1ccccc1,outcome,[1],inactive
same,outcome,[2],inactive
same,outcome,[3],inactive
same,outcome,[4],inactive
same,outcome,[5],inactive
same,outcome,"CD40, CD40 (gene 958) [6]",inactive
same,outcome,[7],inactive
same,outcome,[8],inactive
same,outcome,[9],inactive
same,outcome,[10],inactive
same,outcome,[17],inactive
same,AC50,[11],8.72 µM (active)
same,outcome,[12],inactive
same,outcome,[13],inactive
same,outcome,[14],inactive
same,AC50,"CD40, CD40 (gene 958) [15]",6.29 µM (active)
same,AC50,"CD69, CD69 (gene 969)",10.5 µM (active)
same,AC50,[16],5.84 µM (active)
c1ccc(C[n+]2cccc3ccccc32)cc1,outcome,[1],inactive
same,outcome,[2],inactive
same,outcome,[3],inactive
same,outcome,[4],inactive
same,outcome,[5],inactive
same,outcome,[7],inactive
same,outcome,[8],inactive
same,outcome,[9],inactive
same,outcome,[10],inactive
same,outcome,[11],inactive
same,outcome,[12],inactive
same,outcome,[13],inactive
same,outcome,[14],inactive
same,outcome,"CD38, CD38 (gene 952)",inactive
same,outcome,"CD40, CD40 (gene 958) [15]",inactive
same,outcome,"CD69, CD69 (gene 969)",inactive
same,outcome,[16],inactive
O=C(O)c1ccccc1C(=O)OCc1ccccc1,outcome,[1],inactive
same,outcome,[2],inactive
same,outcome,[3],inactive
same,outcome,[4],inactive
same,outcome,[5],inactive
same,outcome,"CD40, CD40 (gene 958) [6]",inactive
same,outcome,[7],inactive
same,outcome,[8],inactive
same,outcome,[9],inactive
same,outcome,[10],inactive
same,outcome,[11],inactive
same,outcome,[18],inactive
same,outcome,[12],inactive
same,outcome,[13],inactive
same,outcome,[14],inactive
same,outcome,"CD38, CD38 (gene 952)",inactive
same,outcome,"CD40, CD40 (gene 958) [15]",inactive
same,outcome,"CD69, CD69 (gene 969)",inactive
same,outcome,[16],inactive
CCN(Cc1cccc(S(=O)(=O)O)c1)c1ccc(C(=C2C=CC(=[N+](CC)Cc3cccc(S(=O)(=O)O)c3)C=C2)c2ccccc2S(=O)(=O)[O-])cc1,outcome,[1],inactive
same,outcome,[2],inactive
same,outcome,[3],inactive
same,outcome,[4],inactive
same,outcome,[5],inactive
same,outcome,"CD40, CD40 (gene 958) [6]",inactive
same,outcome,[7],inactive
same,outcome,[8],inactive
same,outcome,[9],inactive
same,outcome,[10],inactive
same,outcome,[11],inactive
same,outcome,[18],inactive
same,outcome,[12],inactive
same,outcome,[13],inactive
same,outcome,[14],inactive
same,outcome,"CD40, CD40 (gene 958) [15]",inactive
same,outcome,"CD69, CD69 (gene 969)",inactive
same,outcome,[16],inactive
CO[C@H]1/C=C/O[C@@]2(C)Oc3c(C)c(O)c4c(O)c(c(/C=N/N5CCN(C)CC5)c(O)c4c3C2=O)NC(=O)/C(C)=C\C=C\[C@H](C)[C@H](O)[C@@H](C)[C@@H](O)[C@@H](C)[C@H](OC(C)=O)[C@@H]1C,outcome,[1],inactive
same,outcome,[2],inactive
same,outcome,[3],inactive
same,outcome,[4],inactive
same,outcome,[5],inactive
same,outcome,"CD40, CD40 (gene 958) [6]",inactive
same,outcome,[7],inactive
same,outcome,[8],inactive
same,outcome,[9],inactive
same,outcome,[10],inactive
same,outcome,[11],inactive
same,outcome,[18],inactive
same,outcome,[12],inactive
same,outcome,[13],inactive
same,outcome,[14],inactive
same,outcome,"CD40, CD40 (gene 958) [15]",inactive
same,AC50,"CD69, CD69 (gene 969)",0.64 µM (active)
same,outcome,[16],inactive

# Reference: PubChem BioAssay (EPA / NIEHS)
